# About 410 targets per protein were measured; listed, in parts, are those with the strongest signals and a random draw of the rest.
# B1: X56-1 (Clostridium perfringens), P26831 (protein)
# chain: MGSSHHHHHHSSGLVPRGSHMASDPNRIIATYISNRQDAPTGNPDNIFDNNASTELVYKNPNRIDVGTYVGVKYSNPITLNNVEFLMGANSNPNDTMQKAKIQYTVDGREWIDLEEGVEYTMPGAIKVENLDLKVRGVRLIATEARENTWLGVRDINVNKKEDSNSGVEF
# B2: Pwp7 (Candida glabrata) (protein)
# chain: MGSSHHHHHHSSGLVPRGSHMASKNPVDFPNLCQYPNLDGAVAGFDTEIYNADPSILINFSLWPILQFPKEWHKTIGRAITTQTNFKLPASDTTLFGVSIPTQNILIEFRGYFIPPKSGTYTFALYLTDDGSAMFLGNDAAFPCGNITSWSNPTNDQVSVSDYDPKKKTLTVYMVAGVAYPLRIAYYNREKGGSLTASFVDPDGLTHSDWNGYIWTLPSCDNCKYS
# Legend:
# Experiment in all cases: glycan array binding signal (z-score within array); higher = stronger binding
# Conditions in all cases: glycan notation: IUPAC condensed, linker removed
# [1] = molecular target: Fuc(a1-2)Gal(b1-3)GalNAc(b1-3)Gal
# Summary of the method: (§1)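 Glycan array data were curated from 3228 arrays in the Consortium for Functional Glycomics database and kept only where the protein sequence was available. Glycan names were converted to IUPAC-condensed notation, and columns mapping to the same glycan were averaged. The binding signal is a within-array Z-score, averaged across arrays of the same protein sequence at different concentrations or buffers and across linkers. Negative Z-scores can be read as non-binding.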
# [2] = molecular target: Fuc(a1-2)Gal(b1-3)GalNAc(b1-3)Gal(b1-4)Glc
# Summary of the method: as §1
# [3] = molecular target: Fuc(a1-2)Gal(b1-4)[Fuc(a1-3)]GlcNAc
# Summary of the method: as §1
# [4] = molecular target: Fuc(a1-3)GlcNAc
# Summary of the method: as §1
# [5] = molecular target: Gal(b1-3)GalNAc(b1-3)Gal(b1-4)GlcNAc
# Summary of the method: as §1
# [6] = molecular target: Gal(b1-4)GlcNAc(b1-2)Man(a1-3)[Gal(b1-4)GlcNAc(b1-2)Man(a1-6)]Man(b1-4)GlcNAc(b1-4)GlcNAc
# Summary of the method: as §1
# [7] = molecular target: Gal3S6S(b1-4)GlcNAc
# Summary of the method: as §1
# [8] = molecular target: GlcNAc(b1-3)Gal(b1-3)GalNAc
# Summary of the method: as §1
# [9] = molecular target: GlcNAc(b1-3)Gal(b1-4)Glc
# Summary of the method: as §1
# [10] = molecular target: GlcNAc(b1-3)Gal(b1-4)GlcNAc(b1-3)Gal(b1-4)GlcNAc
# Summary of the method: as §1
# [11] = molecular target: GlcNAc(b1-3)[GlcNAc(b1-6)]GlcNAc
# Summary of the method: as §1
# [12] = molecular target: GlcNAc(b1-4)Gal(b1-4)GlcNAc
# Summary of the method: as §1
# [13] = molecular target: Man(a1-2)Man(a1-3)[Man(a1-3)[Man(a1-6)]Man(a1-6)]Man(b1-4)GlcNAc(b1-4)GlcNAc
# Summary of the method: as §1
# [14] = molecular target: Man(a1-3)[Man(a1-6)]Man
# Summary of the method: as §1
# [15] = molecular target: Neu5Ac(a2-3)Gal(b1-4)GlcNAc(b1-3)Gal(b1-4)GlcNAc
# Summary of the method: as §1
# [16] = molecular target: Neu5Ac(a2-3)Gal(b1-4)[Fuc(a1-3)]GlcNAc6S
# Summary of the method: as §1
# [17] = molecular target: Neu5Ac(a2-3)GalNAc
# Summary of the method: as §1
# [18] = molecular target: Neu5Ac(a2-3)[GalNAc(b1-4)]Gal(b1-4)Glc
# Summary of the method: as §1
# [19] = molecular target: Neu5Ac(a2-6)Gal(b1-4)GlcNAc(b1-2)Man(a1-3)[Neu5Ac(a2-6)Gal(b1-4)GlcNAc(b1-2)Man(a1-6)]Man(b1-4)GlcNAc(b1-4)GlcNAc
# Summary of the method: as §1
# [20] = molecular target: Neu5Ac(a2-6)Gal(b1-4)GlcNAc6S
# Summary of the method: as §1
# [21] = molecular target: Neu5Ac(a2-8)Neu5Ac(a2-3)Gal(b1-4)Glc
# Summary of the method: as §1
# [22] = molecular target: Fuc(a1-2)Gal(b1-3)[Fuc(a1-4)]GlcNAc
# Summary of the method: as §1
# [23] = molecular target: Fuc(a1-2)Gal(b1-4)Glc
# Summary of the method: as §1
# [24] = molecular target: Fuc(a1-2)Gal(b1-4)GlcNAc(b1-3)Gal(b1-4)GlcNAc(b1-3)Gal(b1-4)GlcNAc
# Summary of the method: as §1
# [25] = molecular target: Fuc(a1-2)[Gal(a1-3)]Gal(b1-3)GlcNAc(b1-6)GalNAc
# Summary of the method: as §1
# [26] = molecular target: Fuc(a1-3)[Gal(b1-4)]Glc6S
# Summary of the method: as §1
# [27] = molecular target: Fuc(a1-3)[Gal(b1-4)]GlcNAc(b1-2)Man(a1-3)[Fuc(a1-3)[Gal(b1-4)]GlcNAc(b1-2)Man(a1-6)]Man(b1-4)GlcNAc(b1-4)[Fuc(a1-6)]GlcNAc
# Summary of the method: as §1
# [28] = molecular target: Fuc(a1-3)[Gal(b1-4)]GlcNAc(b1-6)GalNAc
# Summary of the method: as §1
# [29] = molecular target: Gal(b1-3)Gal(b1-4)GlcNAc
# Summary of the method: as §1
# [30] = molecular target: Gal(b1-4)GlcNAc(b1-2)Man(a1-6)Man(b1-4)GlcNAc(b1-4)GlcNAc
# Summary of the method: as §1
# [31] = molecular target: Gal(b1-4)GlcNAc(b1-3)Gal(b1-4)GlcNAc(b1-2)[Gal(b1-4)GlcNAc(b1-3)Gal(b1-4)GlcNAc(b1-6)]Man(a1-6)[Gal(b1-4)GlcNAc(b1-3)Gal(b1-4)GlcNAc(b1-2)Man(a1-3)]Man(b1-4)GlcNAc(b1-4)GlcNAc
# Summary of the method: as §1
# [32] = molecular target: Gal(b1-4)GlcNAc(b1-3)Gal(b1-4)GlcNAc(b1-2)[Gal(b1-4)GlcNAc(b1-3)Gal(b1-4)GlcNAc(b1-6)]Man(a1-6)[Gal(b1-4)GlcNAc(b1-3)Gal(b1-4)GlcNAc(b1-2)Man(a1-3)]Man(b1-4)GlcNAc(b1-4)[Fuc(a1-6)]GlcNAc
# Summary of the method: as §1
# [33] = molecular target: Gal(b1-4)GlcNAc(b1-3)Gal(b1-4)GlcNAc(b1-3)Gal(b1-4)GlcNAc(b1-3)Gal(b1-4)GlcNAc(b1-3)Gal(b1-4)GlcNAc(b1-2)Man(a1-3)[Gal(b1-4)GlcNAc(b1-3)Gal(b1-4)GlcNAc(b1-3)Gal(b1-4)GlcNAc(b1-3)Gal(b1-4)GlcNAc(b1-3)Gal(b1-4)GlcNAc(b1-2)Man(a1-6)]Man(b1-4)GlcNAc(b1-4)[Fuc(a1-6)]GlcNAc
# Summary of the method: as §1
# [34] = molecular target: Gal(b1-4)GlcNAc(b1-3)Gal(b1-4)GlcNAc(b1-3)[Gal(b1-4)GlcNAc(b1-3)Gal(b1-4)GlcNAc(b1-6)]GalNAc
# Summary of the method: as §1
# [35] = molecular target: Gal3S(b1-4)[Fuc(a1-3)]GlcNAc6S
# Summary of the method: as §1
# [36] = molecular target: GalNAc(b1-4)GlcNAc(b1-2)Man(a1-3)[GalNAc(b1-4)GlcNAc(b1-2)Man(a1-6)]Man(b1-4)GlcNAc(b1-4)GlcNAc
# Summary of the method: as §1
# [37] = molecular target: GalNAc(b1-4)GlcNAc(b1-3)GalNAc(b1-4)GlcNAc
# Summary of the method: as §1
# [38] = molecular target: Glc(a1-6)Glc(a1-6)Glc(a1-6)Glc
# Summary of the method: as §1
# [39] = molecular target: GlcNAc(b1-3)Gal(b1-4)GlcNAc(b1-3)Gal(b1-4)GlcNAc(b1-3)Gal(b1-4)GlcNAc(b1-3)Gal(b1-4)GlcNAc(b1-2)Man(a1-3)[GlcNAc(b1-3)Gal(b1-4)GlcNAc(b1-3)Gal(b1-4)GlcNAc(b1-3)Gal(b1-4)GlcNAc(b1-3)Gal(b1-4)GlcNAc(b1-2)Man(a1-6)]Man(b1-4)GlcNAc(b1-4)[Fuc(a1-6)]GlcNAc
# Summary of the method: as §1
# [40] = molecular target: GlcNAc(b1-3)Gal(b1-4)GlcNAc(b1-3)GalNAc
# Summary of the method: as §1
# [41] = molecular target: GlcNAc(b1-3)GalNAc
# Summary of the method: as §1
# [42] = molecular target: GlcNAc(b1-3)Man
# Summary of the method: as §1
# [43] = molecular target: GlcNAc(b1-3)[GlcNAc(b1-4)][GlcNAc(b1-6)]GlcNAc
# Summary of the method: as §1
# [44] = molecular target: Kdn(a2-6)Gal(b1-4)GlcNAc
# Summary of the method: as §1
# [45] = molecular target: Man(a1-2)Man(a1-6)[Man(a1-3)]Man(a1-6)[Man(a1-2)Man(a1-2)Man(a1-3)]Man
# Summary of the method: as §1
# [46] = molecular target: Man(a1-2)Man(a1-6)[Man(a1-3)]Man(a1-6)[Man(a1-2)Man(a1-2)Man(a1-3)]Man(b1-4)GlcNAc(b1-4)GlcNAc
# Summary of the method: as §1
# [47] = molecular target: Man(a1-3)[Man(a1-6)]Man(a1-6)[Man(a1-2)Man(a1-3)]Man(b1-4)GlcNAc(b1-4)GlcNAc
# Summary of the method: as §1
# [48] = molecular target: Man(a1-3)[Man(a1-6)]Man(a1-6)[Man(a1-3)]Man
# Summary of the method: as §1
# [49] = molecular target: Neu5Ac(a2-3)Gal(b1-3)GlcNAc
# Summary of the method: as §1
# [50] = molecular target: Neu5Ac(a2-3)Gal(b1-3)GlcNAc(b1-2)Man
# Summary of the method: as §1
binder,measurement,setting,value
B1,glycan array binding signal (z-score),[1],0.726
same,glycan array binding signal (z-score),[2],0.136
same,glycan array binding signal (z-score),[3],0.085
same,glycan array binding signal (z-score),[4],-0.245
same,glycan array binding signal (z-score),[5],0.197
same,glycan array binding signal (z-score),[6],5.94
same,glycan array binding signal (z-score),[7],-0.196
same,glycan array binding signal (z-score),[8],0.035
same,glycan array binding signal (z-score),[9],-0.355
same,glycan array binding signal (z-score),[10],-0.172
same,glycan array binding signal (z-score),[11],-0.276
same,glycan array binding signal (z-score),[12],-0.371
same,glycan array binding signal (z-score),[13],-0.387
same,glycan array binding signal (z-score),[14],-0.231
same,glycan array binding signal (z-score),[15],9.11
same,glycan array binding signal (z-score),[16],1.06
same,glycan array binding signal (z-score),[17],-0.264
same,glycan array binding signal (z-score),[18],-0.338
same,glycan array binding signal (z-score),[19],-0.264
same,glycan array binding signal (z-score),[20],-0.039
same,glycan array binding signal (z-score),[21],0.954
B2,glycan array binding signal (z-score),[1],-0.017
same,glycan array binding signal (z-score),[22],-0.614
same,glycan array binding signal (z-score),[23],-0.416
same,glycan array binding signal (z-score),[24],-0.218
same,glycan array binding signal (z-score),[25],0.673
same,glycan array binding signal (z-score),[26],2.63
same,glycan array binding signal (z-score),[27],-0.531
same,glycan array binding signal (z-score),[28],-0.313
same,glycan array binding signal (z-score),[29],-0.059
same,glycan array binding signal (z-score),[30],0.711
same,glycan array binding signal (z-score),[31],4.75
same,glycan array binding signal (z-score),[32],0.752
same,glycan array binding signal (z-score),[33],2.19
same,glycan array binding signal (z-score),[34],2.23
same,glycan array binding signal (z-score),[35],-0.723
same,glycan array binding signal (z-score),[36],2.13
same,glycan array binding signal (z-score),[37],-0.44
same,glycan array binding signal (z-score),[38],1.4
same,glycan array binding signal (z-score),[39],2.91
same,glycan array binding signal (z-score),[40],2.79
same,glycan array binding signal (z-score),[41],-0.079
same,glycan array binding signal (z-score),[42],-0.272
same,glycan array binding signal (z-score),[43],-1.58
same,glycan array binding signal (z-score),[44],-0.857
same,glycan array binding signal (z-score),[45],-0.467
same,glycan array binding signal (z-score),[46],-0.429
same,glycan array binding signal (z-score),[47],-0.076
same,glycan array binding signal (z-score),[48],2.11
same,glycan array binding signal (z-score),[49],-0.487
same,glycan array binding signal (z-score),[50],0.574

# Source: the supplement of paper PMC8728848
